Compound activity as filed in PubChem.
Sampled rows, rich in hits. Any-hit rate of the full collection: about 1.2%.
NOD2-RIPK2 inh – NOD2-RIPK2 binding disruptors in cells, primary screen, fluorescence, CHO cells, BLA complementation; hit rate 0.38% among 360,000; Receptor-interacting serine/threonine-protein kinase 2 (Homo sapiens), O43353; inhibition, % at 4.98 µM; CCF4 ratio; in the data active = inhibition above about 21%;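 note: 0% = vehicle only and 100% = reference blocker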
Target sequence (O43353 whole entry, looked up): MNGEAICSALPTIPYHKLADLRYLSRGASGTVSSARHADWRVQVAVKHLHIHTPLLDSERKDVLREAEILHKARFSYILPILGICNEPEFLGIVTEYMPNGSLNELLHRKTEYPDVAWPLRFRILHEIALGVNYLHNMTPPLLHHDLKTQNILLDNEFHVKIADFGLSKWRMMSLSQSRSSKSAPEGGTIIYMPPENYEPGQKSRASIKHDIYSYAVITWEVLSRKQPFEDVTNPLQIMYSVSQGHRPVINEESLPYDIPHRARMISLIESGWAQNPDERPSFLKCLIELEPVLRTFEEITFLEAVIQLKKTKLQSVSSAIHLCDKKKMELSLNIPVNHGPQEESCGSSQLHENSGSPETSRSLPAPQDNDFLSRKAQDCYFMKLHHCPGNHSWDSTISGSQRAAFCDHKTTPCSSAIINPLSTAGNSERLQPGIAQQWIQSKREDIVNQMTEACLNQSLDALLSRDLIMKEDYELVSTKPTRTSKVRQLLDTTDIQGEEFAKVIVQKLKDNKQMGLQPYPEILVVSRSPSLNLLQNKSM
TLR4-MyD88 BLA – inhibitors of TLR4-MyD88 association in cells, primary screen, cell-based, HeLa CL3-4, BLA complementation, FRET ratio; Toll-like receptor 4 (Homo sapiens) + Myeloid differentiation primary response protein …; HeLa CL3-4 TLR4/MyD88 BLA complementation; inhibition, % at 8.4 µM; hit rate 0.18% among 200,000; AID 861, 2007; in the data active = inhibition above about 25%;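 note: 0% = vehicle and 100% = reference inhibitor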
GC-A act – GC-A stimulated cGMP production enhancers – HEK293 GC-A cells, cGMP TR-FRET, EC30 ANP, primary screen. Atrial natriuretic peptide receptor 1 (Homo sapiens), P16066. 0% at EC30 ANP, 100% saturating ANP. activation, % at 10 µM. hit rate 0.14% among 370,000. AID 1671463, 2021; in the data active = activation above about 40%
TLR9-MyD88 block – inhibitors of TLR9-MyD88 association in cells, primary screen, cell-based, CHO, BLA complementation, fluorescence; Toll-like receptor 9 (Homo sapiens) + Myeloid differentiation primary response protein …; inhibition, % at 4.98 µM; hit rate 0.21% among 340,000; CCF4 FRET ratio;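 active = inhibition above the mean over all tested compounds plus 3 SD, cut at about 21% in these data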;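 note: 0% = DMSO only wells and 100% = clavulanate BLA inhibitor control wells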
Neddylation inh – inhibitors of cullin neddylation, primary screen, biochemical, TR-FRET, uHTS, NAE and Ubc12; inhibition, % at 25 µM; hit rate 0.58% among 360,000; NEDD8-conjugating enzyme Ubc12 (Homo sapiens) + NEDD8-activating enzyme E1 regulatory …; in the data active = inhibition above about 36%
GC-B act – human GC-B receptor activators, primary screen, HEK293 GC-B cells, cGMP TR-FRET, EC30 CNP; AID 1920062, 2024; 0% at EC30 CNP, 100% saturating CNP; activation, % at 10 µM; hit rate 0.11% among 370,000; Atrial natriuretic peptide receptor 2 (Homo sapiens), P20594;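 active = activation at 10 µM reaching about 35% in either raw or pattern-adjusted values, limit read from the data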
TLR4-MyD88 conf – TLR4-MyD88 association inhibitors, retest, confirmation, cell-based, HeLa CL3-4, BLA complementation, FRET ratio | shares compounds with TLR4-MyD88 BLA | hit rate 50% among 350 | CCF4 FRET ratio | AID 941, 2007 | inhibition, % at 8.4 µM;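 active = mean inhibition across three repeat runs above about 25% carried over from the earlier screen, limit read from the data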;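 note: plate controls were DMSO only for no effect and clavulanic acid blocking BLA at full dose for full effect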
BLA inhibitor ct – inhibits beta-lactamase activity, counter-screen to TLR4-MyD88 binding inhibitors | HeLa BLA reporter, CCF4 FRET ratio | inhibition, % at 8.4 µM | shares compounds with TLR4-MyD88 BLA | hit rate 63% among 350;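 active = mean inhibition over three repeats above about 26% taken from the earlier screen, limit read from the data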;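 note: HeLa cells stably expressing beta-lactamase reporter as counterscreen for TLR4-MyD88 inhibitors; 0% = DMSO and 100% = clavulanic acid full inhibition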
* marks the source's active call; other numbers are inactive results; nt = not tested or not shown.

SMILES	NOD2-RIPK2 inh	TLR4-MyD88 BLA	GC-A act	TLR9-MyD88 block	Neddylation inh	GC-B act	TLR4-MyD88 conf	BLA inhibitor ct
CCCNC(=O)NS(=O)(=O)c1ccc(Cl)cc1	-5.2	-19.6	2.5	-4.9	-1.9	7.0	nt	nt
O=c1c(Cl)c(Cl)cnn1Cc1ccc(F)cc1	16.7	26.7*	5.5	11.2	-329.0	4.0	15.9	7.0
O=C(O)c1cccc2cc(-c3ccccc3)oc(=O)c12	-5.3	nt	3.0	-4.3	nt	2.9	nt	nt
N#Cc1sc2nc(-c3cccs3)cc(-c3ccccc3)c2c1N	7.8	46.0*	9.5	6.1	31.3	-0.8	47.5*	81.5*
COc1ccc(C2C=C(c3ccccc3)Nc3nc(NC(C)=O)nn32)cc1 (configuration not stated)	nt	35.9*	nt	nt	nt	nt	31.0*	56.4*
COc1ccc(NC(=O)CN2c3cccc4cccc(c34)S2(=O)=O)cc1	0.4	-1.2	4.7	-7.9	20.5	1.6	nt	nt
CN(Cc1nccs1)C(=O)c1cc(COc2cccc3cnccc23)on1	-5.8	nt	-2.2	4.7	57.2*	-1.1	nt	nt
O=C1CCC(CCC(=O)N2CCCC(C(=O)c3ccc4c5c(cccc35)CC4)C2)=NN1 (configuration not stated)	3.0	-5.5	-1.4	4.9	33.5	-3.1	nt	nt
CCCn1c(-c2cccs2)nc2c1c(=O)[nH]c(=O)n2Cc1ccccc1	-0.8	-0.4	17.6	1.9	-5.5	28.7	nt	nt
COc1ccc(CN2CCC(CNC(=O)NC3CCCC3)CC2)cc1	nt	nt	1.0	nt	nt	5.0	nt	nt
CCCCNC(=O)N1CCN(C/C=C/c2ccccc2)CC1	-0.5	25.2*	-0.6	-7.7	-2.5	-1.4	-3.6	-0.7
c1ccc(-c2nnc(-c3ccco3)o2)cc1	0.4	17.9	0.7	-2.8	42.1*	-2.7	nt	nt
CCC[C@H]1[C@@H](NC(=O)c2ccc(C)cc2)CC[C@@]23CCCN2C(=O)CCC[C@@H]13	nt	nt	-4.9	nt	nt	-5.2	nt	nt
COC(=O)c1cc(OC)c(OC)cc1NCC(=O)Nc1ccc(C)cc1	0.0	1.4	-4.2	-8.9	46.6*	-4.1	nt	nt
COc1cccc(/C=C/C(=O)OCC(=O)Nc2ccc(S(=O)(=O)N3CCCC3)cc2)c1	-0.4	1.3	-1.2	-3.7	nt	-9.6	nt	nt
COc1ccc(OC)c(C=NNC(=O)c2ccc(NS(=O)(=O)c3cccs3)cc2)c1	4.5	nt	-0.4	nt	54.7*	-0.6	nt	nt
CCOC(=O)CNCCC(=O)c1ccc(Br)cc1	-9.3	-10.9	48.9*	6.7	8.8	-8.8	nt	nt
CC1OC(CC(=O)O)CC2=C1C(=O)c1c(O)cccc1C2=O (configuration not stated)	78.0*	nt	13.4	0.3	-11.6	1.7	nt	nt
O=C(O)c1cccc2cccc(-c3c4ccc(=O)c(O)c-4oc4c(O)c(O)ccc34)c12	-6.4	nt	-28.0	-16.4	-4.7	47.5*	nt	nt
CCOC(=O)[C@H]1[C@H]2COc3ccc(OC)cc3[C@@H]2N2C(=O)CN(CCc3c[nH]c4ccccc34)C(=O)[C@@]12C	-2.4	nt	-5.2	-5.9	-6.7	-7.6	nt	nt
CC1CCN(S(=O)(=O)c2ccc(NC(=O)c3ccncc3)cc2)CC1	-13.6	nt	-0.1	7.0	2.7	-4.2	nt	nt
N#C/C(=C\c1ccncc1)c1nc2c(s1)CCCC2	-4.7	4.8	-1.6	2.5	56.6*	1.6	nt	nt
COc1ccc(NC(=O)CSc2nc(C)cc(=O)[nH]2)cc1OC	nt	nt	3.2	nt	nt	-5.7	nt	nt
O=C(CSc1nnc(CNc2cccc(C(F)(F)F)c2)n1Cc1ccco1)NCc1ccco1	-8.2	26.5*	-10.5	-0.6	1.5	-3.0	0.7	4.2
CCCCNc1cccc2c1S(=O)(=O)N[C@H](CC(C)C)CO2	nt	nt	-0.6	nt	nt	-2.0	nt	nt
SMILES	NOD2-RIPK2 inh	TLR4-MyD88 BLA	GC-A act	TLR9-MyD88 block	Neddylation inh	GC-B act	TLR4-MyD88 conf	BLA inhibitor ct
O=C(O)C/C(=C\c1ccc2c(c1)OCO2)c1nc2ccccc2s1	-3.9	nt	4.0	3.2	44.6*	0.4	nt	nt
Cc1ccc(C2CC(c3ccc(NS(C)(=O)=O)cc3)=NN2C(=O)c2ccco2)cc1 (configuration not stated)	-10.8	-22.7	-10.4	-2.8	nt	-3.7	nt	nt
C[C@H](O)[C@@H]1C(=O)N2CCc3c([nH]c4c(-c5ccccc5)cccc34)[C@@H]2C[C@@H]1N(C)C(=O)Nc1ccccc1	nt	nt	-8.0	nt	nt	-5.3	nt	nt
CCOC(=O)C1=C(C)N=c2s/c(=C\c3ccc(OC(C)=O)c(OCC)c3)c(=O)n2C1/C=C/c1ccccc1 (configuration not stated)	8.9	54.0*	-3.2	-7.2	0.1	-1.5	26.4*	11.8
CCOc1ccc(C2C=C(c3ccc(F)cc3)Nc3ncnn32)cc1 (configuration not stated)	6.5	26.3*	2.4	7.4	nt	-11.9	24.3	52.7*
Oc1sc(C=Nc2ccccc2)c2ccccc12	-3.7	27.2*	nt	14.1	-74.9	nt	19.4	39.3*
O=S(=O)(Nc1cc(Sc2cccc3cccnc23)c(O)c2ccccc12)c1ccc(F)cc1	nt	29.5*	7.3	nt	nt	6.4	25.4*	31.9*
Cc1sc2ncnc(N/N=C/c3ccccc3O)c2c1C	5.4	11.5	1.9	12.3	50.1*	-2.2	nt	nt
COc1ccc(S(=O)(=O)N2CCCC(C(=O)NCc3ccccn3)C2)cc1Cl (configuration not stated)	-1.2	26.2*	0.6	-2.1	1.3	-2.0	4.9	3.8
COC(=O)c1ccccc1NC(=O)C(=O)NCC1CCCO1 (configuration not stated)	-1.5	-6.6	1.2	4.2	1.9	-5.5	nt	nt
CC(=O)Nc1cc(NC(C)=O)cc(C(=O)OCC(=O)N(c2ccccc2)C2CCS(=O)(=O)C2)c1 (configuration not stated)	-6.0	nt	1.2	-1.6	5.0	1.8	nt	nt
COC(=O)Nc1sc2c(c1C(N)=O)CCCCCC2	-4.0	26.5*	-1.5	2.1	7.3	0.4	-11.6	-7.7
O=C1c2cccc3cccc(c23)C(=O)C1(O)O	-18.1	nt	-0.3	-2.5	-97.0	4.1	nt	nt
COc1ccccc1N1CC(C(=O)OCC(=O)Nc2c(C)cccc2C)CC1=O (configuration not stated)	-8.4	nt	4.0	4.7	-1.7	0.6	nt	nt
CCOC(=O)c1c2ccc(OCC(=O)N/N=C/c3ccc(C)cc3)cc2n2ccccc12	16.9	37.5*	4.2	8.4	nt	-4.7	47.9*	17.3
COC[C@@H]1CCCN1c1ccc2c(c1)O[C@H]1CCN(C1)S2(=O)=O	nt	nt	0.8	nt	nt	7.6	nt	nt
COc1cccc(C(=O)/C=C/Nc2cc(C)ccc2O)c1	4.1	26.6*	1.9	16.7	-9.5	-3.3	12.8	24.4
